Screens (PubChem BioAssay)
PPARg SRC2 recr: agonists of SRC-2 recruitment by human PPARgamma; P37231; PPARgamma LBD-SRC-2 recruitment, biochemical; activation, % at 8 µM; actives 0.34% (n = 200,000);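 note: 0% = vehicle and 100% = reference agonist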
SRC2 TRFRET art: counter-screen for PPARgamma SRC-2 recruitment agonists: TR-FRET artefact; stronger effect = higher value; TR-FRET ratio at 8 µM; actives 0.4% (n = 200,000); AID 1049; in the data active = TR-FRET ratio above about 2000
PPARg SRC1 recr: promotes SRC-1 coactivator recruitment by human PPARgamma; P37231; PPARgamma-SRC-1 coactivator recruitment biochemical assay; activation, % at 8 µM; actives 0.41% (n = 200,000); in the data active = activation above about 19%;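 note: 0% = DMSO and 100% = reference agonist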
SRC1 TRFRET art: flags TR-FRET format artefacts in PPARgamma SRC-1 recruitment agonist screen; TR-FRET detection artefact counter-screen, emission ratio; stronger effect = higher value; TR-FRET ratio at 8 µM; actives 0.34% (n = 99,000); AID 1051; in the data active = TR-FRET ratio above about 2300
PPARg SRC-3 ag: agonists of human PPARgamma SRC-3 coactivator recruitment; P37231; biochemical PPARgamma/SRC-3 coactivator recruitment assay; activation, % at 8 µM; actives 0.26% (n = 200,000); AID 731; in the data active = activation above about 23%;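 note: 0% = DMSO and 100% = reference agonist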
SRC3 TRFRET art: counter-screen for PPARgamma SRC-3 recruitment agonists: TR-FRET artefact; PPARgamma/SRC-3 format; stronger effect = higher value; TR-FRET ratio at 8 µM; actives 0.39% (n = 99,000); AID 1048; in the data active = TR-FRET ratio above about 2000
PPARg SRC2 ag: confirmation of agonists of SRC-2 recruitment by human PPARgamma; shares compounds with PPARg SRC-3 ag; biochemical SRC-2 recruitment by PPARgamma; activation, % at 8 µM; actives 52% (n = 790);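 note: 0% = vehicle alone and 100% = reference agonist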
PPARg SRC1 conf: human PPARgamma SRC-1 recruitment agonism, confirmation. activation, % at 8 µM. AID 1300. PPARgamma–SRC-1 coactivator recruitment biochemical assay. shares compounds with PPARg SRC-3 ag. actives 43% (n = 790); in the data active = activation above about 20%;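 note: 0% = vehicle wells and 100% = reference agonist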
PPARg SRC3 ag: human PPARgamma SRC-3 recruitment agonism, confirmation; shares compounds with PPARg SRC-3 ag; biochemical PPARgamma-SRC-3 coactivator recruitment, agonist mode; activation, % at 8 µM; actives 29% (n = 790); in the data active = activation above about 24%;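 note: 0% = vehicle wells and 100% = reference agonist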
The depositor's hits bear a star; . = not tested or not shown. Rows were chosen to be rich in hits. Some 0.9% of all compounds tested hit in one or more screens of this group. Cut-off read from the data, not from the text of the source, unless noted: active = activation above about 22%; inactive = the rest.

SMILES | PPARg SRC2 recr | SRC2 TRFRET art | PPARg SRC1 recr | SRC1 TRFRET art | PPARg SRC-3 ag | SRC3 TRFRET art | PPARg SRC2 ag | PPARg SRC1 conf | PPARg SRC3 ag
COc1ccccc1-c1cc(N)n[nH]1 | -7.6 | 1458 | 6.9 | . | 9.3 | . | . | . | .
COc1ccc(OC)c(N(CC(=O)Nc2ccc(NC(C)=O)cc2)S(C)(=O)=O)c1 | 1.1 | 1435 | 2.3 | . | 0.8 | . | . | . | .
Cn1c(=O)cc(SCC(=O)N2CCN(Cc3ccc4c(c3)OCO4)CC2)c2ccccc21 | 33.0* | 2161* | 49.5* | . | 72.0* | . | 25.0* | 12.3 | 18.0
CCOC(=O)c1[nH]c2cc(OC)c(OC)cc2c1N | 25.5* | 1702 | 13.2 | . | 21.4 | . | 18.4 | 16.2 | 9.6
CCc1ccc2oc(C(=O)Nc3ccc(S(N)(=O)=O)cc3)c(C)c2c1 | 8.1 | 1875 | 1.1 | 2324* | 3.5 | 1772 | . | . | .
Cc1cc(C(=O)COc2ncnc3sccc23)c(C)n1C1CC1 | 12.2 | 1674 | 6.7 | . | 4.2 | . | . | . | .
COc1ccc(/C=N/c2c(-c3ccco3)nc3ccccn23)cc1OC | 23.0* | 1874 | 33.5* | . | 29.1* | . | 16.9 | 8.0 | 5.9
CCN1CCCC1CNC(=O)CSc1cc(=O)n(C)c2cc(Cl)ccc12 (stereo unspecified) | 51.7* | 2477* | 50.5* | . | 57.2* | . | 38.9* | 27.8* | 26.7*
O=C(NCc1nc2ccccc2[nH]1)C1=C[C@H](c2ccccc2)C[C@H](OCc2ccc(CO)cc2)O1 | -2.3 | 1423 | -8.3 | 1812 | 5.9 | 1410 | . | . | .
O=c1oc2cc(O)ccc2c2ccccc12 | 47.1* | 2392* | 27.6* | . | 59.8* | . | 29.6* | 17.1 | 22.4
CNc1nc(-c2c[nH]c3ccccc23)cs1 | 6.3 | 1433 | 5.3 | . | 13.7 | . | . | . | .
CCOC(=O)C1CCN(C(=O)N(C)C)CC1 | 7.0 | 1523 | 1.3 | . | 7.5 | . | . | . | .
S=c1[nH]nc(COc2ccccc2)n1/N=C/c1ccc(Br)s1 | 9.7 | 1771 | 3.8 | . | 11.8 | . | . | . | .
CCOC(=O)c1c(C)[nH]sc1=S | 58.4* | 2727* | 40.5* | . | 70.3* | . | 33.4* | 20.6* | 24.9*
COc1cc(C(=O)Nc2nc3ccc4nc(C)sc4c3s2)cc(OC)c1OC | 4.4 | 1480 | 15.6 | . | 9.1 | . | . | . | .
Cn1c(=O)cc(SCC(=O)NCCCN2CCN(c3ccc(F)cc3)CC2)c2ccccc21 | 94.8* | 4545* | 97.2* | . | 134.3* | . | 51.3* | 34.3* | 36.2*
Cc1cc(=O)[nH]c(N/N=C/c2sccc2C)n1 | 9.1 | 1625 | 7.0 | 1872 | 3.1 | 1636 | . | . | .
Cc1ccc(NC(=O)CCn2c(=S)oc3ccccc32)cc1 | 11.9 | 1795 | 21.9* | 2071 | 6.7 | 1728 | 3.0 | -1.5 | 1.2
N#Cc1cc2ccccc2nc1SCC(=O)Nc1ccc(S(=O)(=O)N2CCCC2)cc1 | 13.0 | 3014* | 19.1* | . | 7.2 | . | 5.5 | 4.1 | 2.6
CCCCNC(=O)/C(C#N)=C/c1ccc(F)cc1F | -9.9 | 1652 | -6.7 | 1614 | 2.0 | 1540 | . | . | .
CCCCn1c(SCc2nc(N)nc(Nc3ccccc3C)n2)nc2ccccc2c1=O | -5.2 | 1460 | -1.8 | . | -10.2 | . | . | . | .
O=C(Nc1nc(-c2ccc(S(=O)(=O)N3CCCC3)cc2)cs1)C1COc2ccccc2O1 (stereo unspecified) | 22.2* | 2533* | 19.8* | . | 32.5* | . | 34.1* | 27.2* | 20.0
Cn1c(=O)cc(SCC(=O)NCCCN2CCOCC2)c2ccc(Cl)cc21 | 64.9* | 2615* | 59.9* | . | 83.2* | . | 46.9* | 30.7* | 32.2*
Cc1cc(C)cc(CSCC(=O)N/N=C/c2ccc(OCC(=O)NCc3ccco3)cc2)c1 | 10.5 | 1568 | 7.5 | . | 25.4* | . | 1.9 | 0.2 | 0.6
CC(Sc1nc(N2CCCCC2)c2c(c1C#N)CCCC2)C(=O)O (stereo unspecified) | 29.5* | 1908 | 19.1* | . | 17.9 | . | 24.6* | 16.0 | 16.3
SMILES | PPARg SRC2 recr | SRC2 TRFRET art | PPARg SRC1 recr | SRC1 TRFRET art | PPARg SRC-3 ag | SRC3 TRFRET art | PPARg SRC2 ag | PPARg SRC1 conf | PPARg SRC3 ag
COC(=O)Sc1nnc(-c2ccc(Br)cc2)o1 | 54.3* | 2802* | 44.6* | . | 62.9* | . | . | . | .
Cc1ccc(S(=O)(=O)N(c2nc(NC(C)C)nc(NC(C)C)n2)n2cnnc2)cc1 | 23.7* | 1703 | 9.8 | 1915 | 0.7 | 1525 | 5.9 | 3.6 | 2.1
CCOC(=O)c1cc(-c2ccc(N)cc2)sc1N | 28.0* | 1795 | 16.3 | . | 15.9 | . | 11.3 | 7.7 | 6.0
Cc1n[nH]c(C)c1CCc1nc2c3ccccc3nc(SCC(N)=O)n2n1 | 0.1 | 1450 | -0.3 | . | 4.8 | . | . | . | .
COc1ccc(/C(C)=N/N=C2/NC(=O)CC(C(=O)O)S2)cc1 (stereo unspecified) | -3.4 | 1565 | -7.7 | 1477 | -0.9 | 1614 | . | . | .
CNC(=S)N1N=C(c2ccc(OC)cc2)CC1c1ccc(N(C)C)cc1 (stereo unspecified) | 4.6 | 1566 | -2.2 | . | 12.9 | . | . | . | .
O=C(COC(=O)/C=C/C(=O)N1CCN(c2ccccc2)CC1)NC(c1ccccc1)c1ccccc1 | -9.7 | 1608 | -3.9 | 1634 | 0.9 | 1500 | . | . | .
CC(C)Sc1nc2sc3c(c2c2nnc(SCC(=O)NCc4ccco4)n12)CCCC3 | 10.5 | 1699 | 19.3* | . | 10.5 | . | 8.7 | 0.4 | 5.0
O=c1cc(-c2ccc3c(c2)OCO3)oc2ccccc12 | 27.2* | 2211* | 33.4* | 2778* | 1.4 | 1634 | 7.4 | 5.9 | 3.6
Cn1c(=O)cc(SCC(=O)Nc2ccccn2)c2ccccc21 | 59.0* | 2585* | 44.6* | . | 65.1* | . | 33.8* | 23.5* | 26.7*
CC(C)COC(=O)C(C)Nc1n[nH]c(=S)[nH]c1=O (stereo unspecified) | 10.0 | 1786 | 8.0 | 2031 | 5.0 | 1932 | . | . | .
Cn1nc(-c2ccccc2)c(C(=O)Nc2ccc(Cl)cc2)c1Cl | -1.9 | 1469 | 5.3 | . | 6.8 | . | . | . | .
C=CCN(CC=C)Cc1c(O)ccc2c1oc(=O)c1ccccc12 | 20.3 | 1879 | 20.7* | . | 20.3 | . | . | . | .
CCCCc1nc(SCc2ccc([N+](=O)[O-])cc2)n[nH]1 | 8.7 | 1592 | -0.3 | 2040 | 3.8 | 1713 | . | . | .
Cc1cc(Cl)ccc1OCC(=O)NCCCN1CCOCC1 | -7.1 | 1601 | 1.1 | . | -19.7 | . | . | . | .
COc1cc(/C=N/NC(=O)c2ccc(CSc3nncn3C)cc2)ccc1OCC(=O)N1CC(C)OC(C)C1 (stereo unspecified) | 9.0 | 1637 | 8.1 | 1762 | 1.3 | 1603 | . | . | .
O=C(CSc1nc2cc(Cl)ccc2c(=O)n1Cc1ccco1)Nc1ccc(S(=O)(=O)N2CCOCC2)cc1 | -2.9 | 2029* | 5.8 | 2098 | 5.5 | 2505* | . | . | .
